High-throughput results from PubChem BioAssay.
BAZ2B block – qHTS Assay for Inhibitors of BAZ2B | Potency, µM (series often up to 114 µM), hits mostly inhibitors | AlphaScreen BAZ2B-H3K14Ac peptide displacement | Bromodomain adjacent to zinc finger domain protein 2B (Homo sapiens), Q9UIF8 | 4.4% of 360,000 active; also: nearly all actives have a fitted effect of over 60% in size
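AlphaScreen displacement of biotin-H3(5-23)K14Ac peptide (50 nM final) from BAZ2B (50 nM final) in PBS pH 7.4, 0.01% Tween-20; complex preformed 30 min RT, then compounds (top 110 uM) 30 min RT, beads 20 min dark.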
G9a inh – qHTS Assay for Inhibitors of Histone Lysine Methyltransferase G9a | Histone-lysine N-methyltransferase EHMT2 (Homo sapiens), Q96KQ7 | G9a H3K9 monomethylation, AlphaScreen, 2 h | Potency, µM (top dose mostly 102 µM), hits mostly inhibitors | 8.8% of 350,000 active | AID 504332, 2011; also: nearly all actives have a fitted effect of over 75% in size
Target sequence (Q96KQ7 913-1193 limits assumed): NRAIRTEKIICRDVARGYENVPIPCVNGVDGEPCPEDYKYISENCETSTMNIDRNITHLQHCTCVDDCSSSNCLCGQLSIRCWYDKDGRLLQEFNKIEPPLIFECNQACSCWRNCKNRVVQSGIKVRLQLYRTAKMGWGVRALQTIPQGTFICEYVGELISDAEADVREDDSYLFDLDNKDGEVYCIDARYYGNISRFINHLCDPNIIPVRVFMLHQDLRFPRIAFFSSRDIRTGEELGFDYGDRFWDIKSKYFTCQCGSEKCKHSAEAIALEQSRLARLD
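Quantitative HTS format: methyltransferase activity on a biotin-tagged H3K9 peptide is measured by AlphaScreen, using a rabbit anti-monomethyl-H3K9 antibody with streptavidin donor and anti-IgG acceptor beads. Final levels are 20 nM enzyme, 500 nM peptide, 20 uM SAM; 2 h RT.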
HP1b chromo inh – HTS for Inhibitors of HP1-beta Chromodomain Interactions with Methylated Histone Tails; Chromobox protein homolog 1 (Homo sapiens), P83916; AlphaScreen HP1-beta / biotin-H3K9me3 peptide binding; Potency, µM (highest dose often 114 µM), most hits filed as inhibitors; 0.56% of 390,000 active; AID 540317, 2011; also: nearly all actives have a fitted effect of over 70% in size
Target sequence (P83916 whole entry, looked up): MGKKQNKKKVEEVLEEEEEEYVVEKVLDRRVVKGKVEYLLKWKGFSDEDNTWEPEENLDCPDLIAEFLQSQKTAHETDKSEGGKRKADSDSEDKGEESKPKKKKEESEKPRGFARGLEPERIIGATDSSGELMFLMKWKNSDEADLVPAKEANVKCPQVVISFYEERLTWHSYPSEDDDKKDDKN
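AlphaScreen: HP1-beta (50 nM) preformed 30 min with biotin-H3(1-18)K9me3 peptide (50 nM) in PBS pH 7.4, 0.01% Tween-20. Compound added for 30 min at RT, then streptavidin donor/nickel chelate acceptor beads (10 ug/mL) for 30 min.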
GLS inh – qHTS for Inhibitors of Glutaminase (GLS). Glutaminase kidney isoform, mitochondrial (Homo sapiens), O94925. 0.21% of 410,000 active. Potency, µM (doses to about 45.5 µM), usual class: inhibitors. GLS enzymatic activity, qHTS titration
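Enzyme dispensed in phosphate buffer (45 mM, pH 8.2, 0.02% Tween-20), compounds pinned in, then 1 mM L-glutamine solution and the glutamate oxidase–HRP–Amplex Red mix added; fluorescence read immediately and again after 30 min at room temperature.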
JMJD2A Tudor inh – qHTS Assay for Inhibitors of JMJD2A-Tudor Domain; Lysine-specific demethylase 4A (Homo sapiens), O75164; AlphaScreen JMJD2A-Tudor / H3K4me3 peptide binding; Potency, µM (titrated, usually from 114 µM), usual class: inhibitors; 4.4% of 390,000 active; AID 504339, 2011; also: nearly all actives have a fitted effect of over 50% in size
Of the large screens only hits and unclear results are named; the others gave an inactive call; ! = not confirmed by another sample. The list is not random: actives were taken first. Their share in the collection is about 10%. Calls follow the shape of the dose curve; as a rule, active = well fitted curve in the direction sought with a large enough effect; inconclusive = small, poorly fitted or top-dose-only effect, or another doubt; inactive = no such curve, though single readings can be large; an effect the other way counts as inactive or inconclusive.

Cc1ccc(C(=O)NCC(=O)OCC(=O)NC2CCCC(C)C2C)s1 (configuration not stated)	BAZ2B block inconclusive, G9a inh inconclusive
CC(/C=C1\SC(=S)N(NS(=O)(=O)c2ccc(C)cc2)C1=O)=C\c1ccccc1	BAZ2B block 35µM, G9a inh 10µM, JMJD2A Tudor inh 56µM
O=C(COC(=O)CNC(=O)c1ccccc1F)Nc1nnc(-c2ccccc2)o1	G9a inh 56µM
C[C@H](NS(=O)(=O)c1ccc(Cl)cc1)C(=O)OCC(=O)NCCc1ccc(S(N)(=O)=O)cc1	none (no result: BAZ2B block, G9a inh)
Cc1cc(NC(=O)c2ccc(-c3ccc(F)c(Cl)c3)o2)no1	none
COc1cc(/C=C/C(=O)OCC(=O)N2CC3(C)CC2CC(C)(C)C3)ccc1O (configuration not stated)	none
Cc1csc(-c2cc(C(=O)NCc3cc(C(F)(F)F)cc(C(F)(F)F)c3)n[nH]2)c1	none (no result: BAZ2B block, G9a inh, HP1b chromo inh, JMJD2A Tudor inh)
CCOc1ccccc1NC1=C(Cl)C(=O)N(Cc2ccccc2)C1=O	BAZ2B block inconclusive
Cc1ccc(N2C(=O)CC(Sc3cccs3)C2=O)cc1 (configuration not stated)	G9a inh 35µM
CN(C)c1ccc(N=Nc2ccc(S(N)(=O)=O)cc2)cc1	BAZ2B block inconclusive, G9a inh inconclusive
O=C(Nc1nccs1)c1cc(-c2ccccc2)nc2ccccc12	none
O=C(NC(=S)NCc1ccco1)c1ccccc1	none (no result: G9a inh)
COc1ccc(C2/C(=C(/O)c3ccc(C)cc3)C(=O)C(=O)N2c2ccccn2)cc1 (configuration not stated)	G9a inh 44.7µM
CN(C)CCCn1c2c(c(SCC(=O)Nc3cccc4ccccc34)nc1=O)CCC2	G9a inh 50µM
CC(C)C(C=Cc1ccccc1)=NNS(=O)(=O)c1ccccc1	none (no result: BAZ2B block, G9a inh, HP1b chromo inh, JMJD2A Tudor inh)
CCCCCCSc1ccc([C@H]2N[C@@](Cc3ccccc3)(C(=O)OC)[C@H]3C(=O)N(CC)C(=O)[C@@H]23)cc1	none
CC(C)(C)c1ccc(-c2noc(-c3ccc4c(c3)CCO4)n2)cc1	none (no result: G9a inh)
Clc1ccc(Sc2ccccn2)cc1	none (no result: G9a inh)
COc1ccccc1NS(=O)(=O)c1cc(N2Cc3ccccc3C2=N)ccc1N1CCOCC1	G9a inh 14.1µM, HP1b chromo inh inconclusive, JMJD2A Tudor inh inconclusive (no result: BAZ2B block)
CCN(CC)CCN(C(=O)CCS(=O)(=O)c1ccccc1)c1nc2c(C)cc(C)cc2s1	G9a inh 45µM
O=C1NC(=Nc2ccccc2)S/C1=C/c1cccs1	G9a inh inconclusive, JMJD2A Tudor inh inconclusive (no result: BAZ2B block)
Cc1[nH]c2ccccc2c1C(=O)CSc1nc2cc(S(=O)(=O)N3CCCCC3)ccc2o1	none
CC(=O)Nc1cccc(N=NN2CCCCC2)c1	G9a inh 22.4µM
Cc1ncc(CO)c(/C=N/NC(=O)c2cc3c(s2)CCCC3)c1O	BAZ2B block 50µM, JMJD2A Tudor inh 56µM
O=C(CNC(=O)OCc1ccccc1)NC(Cc1cnc[nH]1)C(=O)O (configuration not stated)	none (no result: BAZ2B block, G9a inh)
O=C(CN1CCN(S(=O)(=O)c2ccc3c(c2)OCCO3)CC1)Nc1ccccc1Br	none (no result: BAZ2B block, G9a inh)
O=C(Nc1cccc(F)c1)/C(=C\c1cccnc1)NC(=O)c1ccco1	none
Cc1ccnc(SCC(=O)c2ccc(Br)cc2)c1C#N	G9a inh 50µM, JMJD2A Tudor inh inconclusive
CS(=O)(=O)c1ccc(Cl)c(NC(=O)C2CC(=O)N(Cc3ccco3)C2)c1 (configuration not stated)	G9a inh inconclusive
COc1ccc(N=c2oc3ccccc3cc2C(=O)Nc2ccccn2)cc1OC	none (no result: HP1b chromo inh, GLS inh, JMJD2A Tudor inh)
CO/N=C(\C(=O)O)c1csc(NN=C(C)C)n1	G9a inh 22µM, HP1b chromo inh inconclusive, JMJD2A Tudor inh 22µM
Cc1ncc(CO)c(/C=N/NC(=S)Nc2cccc(Cl)c2)c1O	BAZ2B block 13µM, G9a inh inconclusive, HP1b chromo inh inconclusive, JMJD2A Tudor inh 56µM
Cc1c(Cl)cnc(NC(=O)COC(=O)c2ccc([N+](=O)[O-])s2)c1Cl	BAZ2B block 45µM, G9a inh 25µM, JMJD2A Tudor inh 50µM
Cc1cc(OCC(O)CN2CCCC2)ccc1C(C)C (configuration not stated)	none (no result: G9a inh)
COC(=O)c1nn(-c2ccc(OC)cc2)c(=O)c2c(N)sc(C)c12	BAZ2B block inconclusive, G9a inh 10µM, HP1b chromo inh inconclusive, JMJD2A Tudor inh inconclusive
COc1ccc(C2=NN(CC(=O)NCCCN(C)c3ccccc3)C(=O)CC2)cc1	BAZ2B block inconclusive, G9a inh inconclusive, JMJD2A Tudor inh inconclusive
COc1ccc(/C=C/c2c(-c3ccc(OC)cc3)sc3ccc(N4CCOCC4)cc23)cc1	none
O=C(CSc1n[nH]c(=O)n1Cc1ccccc1)Nc1ccc(F)c(F)c1F	BAZ2B block inconclusive, G9a inh 40µM
O=C1c2ccccc2C(=O)C1c1ccc(O)cc1	none
COc1ccccc1-c1nnc(C2CCN(S(=O)(=O)c3ccccc3[N+](=O)[O-])CC2)o1	G9a inh 40µM
CCNC(=O)C1(C)CCCN(C(=O)c2ccc3sccc3c2)C1 (configuration not stated)	none (no result: BAZ2B block, G9a inh, HP1b chromo inh, JMJD2A Tudor inh)
CCCc1ccc(C2=Nn3c(nnc3C(C)C)SC2)cc1	G9a inh 8.91µM, HP1b chromo inh inconclusive, GLS inh inconclusive
COc1ccc(N2CCN(C(=O)Cc3nn(C)c(=O)c4ccccc34)CC2)cc1	G9a inh 35.5µM
Cc1cc(C)n2nc(SCc3cccc(S(=O)(=O)N(C)C)c3)nc2n1	G9a inh 45µM
COCCn1c(SCC(=O)N2CCCC2)nnc1C(C)C	none
Clc1ccc(-c2nnc(SCc3nc4ccccc4[nH]3)o2)c(Cl)c1	G9a inh 8.91µM
CCCS(=O)(=O)NC(=O)C1(C)CCCN(C(=O)c2c(F)cccc2F)C1 (configuration not stated)	none (no result: BAZ2B block, G9a inh, HP1b chromo inh, JMJD2A Tudor inh)
C=CCNCC(=O)Nc1sc2c(c1C(=O)Nc1ccc(OC)cc1OC)CCC2	none (no result: G9a inh)
CCN(CC)C(=O)CSc1nnc(-c2ccccc2)n1N	none
CCn1c(SCC(N)=O)nnc1-c1cc2c(C)nn(-c3ccccc3)c2s1	G9a inh 44.7µM
